Measurements taken from PubChem BioAssay AID687001 (Broad Institute, 2013).
Potency and affinity values are given separately. The source made the active and inactive calls.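 The calls were made as follows: active = signal-lowering compounds whose fitted half-maximal concentration is at or below twice the top tested dose in every run; inconclusive = runs disagree, flat 30 to 70% inhibition, or poor curve fit; inactive = the rest.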

What follows are compounds tested against Protein S100-A4 (Homo sapiens) (UniProt P26447) (assay: human S100A4 peptide interaction inhibition curves – biochemical, fluorescence polarization, cherry-picked hits, dose response (AID 687001)). Conditions: FP, S100A4/TAMRA-myosin IIA peptide binding; series mostly up to 11 µM.
Sequence of Protein S100-A4 (Homo sapiens) (P26447 whole entry, looked up): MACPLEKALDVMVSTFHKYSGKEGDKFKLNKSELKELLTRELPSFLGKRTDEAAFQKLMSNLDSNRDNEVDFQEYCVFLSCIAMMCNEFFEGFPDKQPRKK

outcome, inactive:
CCCNC(=O)N1[C@H](CO)[C@@H]2c3ccccc3N(C(=O)c3ccc(F)cc3)C[C@@H]21, CCC(=O)N1C[C@@H]2[C@H](c3ccccc31)[C@@H](CO)N2C(=O)CC, COc1cc(Cl)ccc1OCc1cc(C(=O)N(C)Cc2nnc(C)o2)no1, COc1cc2cnc(-c3ccccc3F)cc2cc1OC, Cc1onc(-c2ccccc2Cl)c1C(=O)N1CCCC1, Cc1cc(C)c(NC(=O)CNC(=O)COC(=O)/C=C/c2cccs2)c(C)c1, O=C(C[C@@H]1C[C@H]2c3cc(NC(=O)NC4CCCC4)ccc3O[C@H]2[C@H](CO)O1)NCCc1ccccc1, COc1ccc(-c2ccc3c(c2)[C@@H]2[C@@H](CCN2C(=O)NC2CCCC2)[C@H](CO)N3C)cc1, COc1ccc2c(c1)C=CC1(O2)N(CCO)c2ccccc2C1(C)C (stereo not given), Cc1cccc(C)c1NC(=O)CN1CCN(c2ccc(C(F)(F)F)cn2)CC1, O=C(CN1C(=O)CCS(=O)(=O)c2ccccc21)Nc1ccc(F)cc1, CCCNC(=O)N1CC(=O)N2[C@H](CO)[C@@H](c3ccc(-c4ccc(F)cc4)cc3)[C@H]2C1, OCCC1CN(Cc2ccc3c(c2)CCO3)CCN1Cc1ccc(F)cc1 (stereo not given), CCOc1ccc(OCCC(=O)N(CC(=O)Nc2ccccc2C(F)(F)F)Cc2ccco2)cc1, CCCC(=O)Nc1ccc2c(c1)OC[C@H](C)N(CCC(F)(F)F)C[C@H](C)[C@@H](OC)CN(C)C2=O
